ATXN viability: viability counter-screen for ATXN expression inhibitors; hit rate 0.49% among 400,000; Potency, µM (doses to about 56.7 µM), actives largely listed as cytotoxic; S2 cells (HEK-293 line with an ATXN2-luciferase reporter) viability, CellTiter-Fluor protease fluorescence, 24 h; further: nearly all actives have a fitted effect of over 40% in size
HepG2 viability: counter-screen for TGF-b inhibitors: cytotoxicity in HepG2 cells | Potency, µM (doses to about 46.1 µM), inactives show at the top dose activity change, negative = cytotoxicity, most hits filed as cytotoxic | hit rate 0.76% among 410,000 | AID 588856 | HepG2 CAGA-GFP viability, ATP luminescence, 18 h
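HepG2 CAGA-GFP cells (1000/well, DMEM with 1% FBS) received compound, then TGF-beta at 500 pg/mL final, and were incubated 18 hours at 37 degrees C. Viability was read by CellTiter-Glo luminescence. Media-only wells were set as complete cell-killing and DMSO as no toxicity.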
TGFb SMAD3 inh: inhibitors of TGF-b signaling; HepG2 CAGA-GFP TGF-b/SMAD3 reporter, GFP fluorescence, 18 h; TGF-beta stimulated, 500 pg/mL final; Potency, µM (doses to about 46.1 µM), inactives show at the highest dose activity, negative = inhibition, hits mostly inhibitors; hit rate 1.2% among 410,000; further: on the % scale 0 is the no-effect control and ±100 the full control effect; nearly all actives have a fitted effect of over 65% in size
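Read-out: total well GFP (ex488/em500-530) summed from mean per-cell fluorescence. Cells: HEPG2 CAGA-GFP, 1% FBS DMEM, 18 h at 37 degrees C with 500 pg/mL final TGF-beta. Unstimulated wells served as the full-inhibition control; stimulated DMSO wells = 0%.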
ATXN2 expr inh: ATXN2 expression inhibition. HEK-293 ATXN2-luciferase reporter, luminescence, 24 h. Potency, µM (highest dose often 57 µM), for inactives: at the highest dose activity change, negative = inhibition, actives largely listed as inhibitors. hit rate 0.72% among 360,000. AID 1745845; further: on the % scale 0 is the no-effect control and ±100 the full control effect; nearly all actives have a fitted effect of over 55% in size
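qHTS (up to 57 uM final) was run with 24 h compound exposure of reporter cells at 37 °C. Each well was multiplexed: SteadyGlo luminescence measured ATXN2-luciferase expression after a fluorogenic Gly-Phe-AFC viability readout (25 uM final).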
Starred values were filed as active, the others as inactive; i = inactive; ? = inconclusive; . = not tested or not shown; ! = not confirmed by another sample. This is a sample that favours compounds with a hit; in the whole collection about 2.3% have one here. The call rests on the fitted dose curve; in most records, active means well fitted curve in the direction sought with a large enough effect; inconclusive means small, poorly fitted or top-dose-only effect, or another doubt; inactive means no such curve, though single readings can be large; an effect the other way counts as inactive or inconclusive. Potency means the concentration at half of the fitted maximal effect.

SMILES | ATXN viability | HepG2 viability | TGFb SMAD3 inh | ATXN2 expr inh
COc1ccc(C2c3c(n(C)c4ccccc34)C(=O)N2CC(=O)Nc2ccc(Cl)cc2)cc1 (stereo not drawn) | . | -28.6% | 2.51µM* | .
CCC1CN(CC(=O)NC(C)c2c(C)nn(C)c2C)Cc2cc(OC)ccc2O1 (stereo not drawn) | i | . | . | .
CC1=C(CC(=O)c2ccc(Cl)cc2)C(=O)c2ccccc2C1=O | i | 12.6µM* | 12.6µM* | 65.6%
CCCSC(=S)c1c(C)[nH]n(-c2ccccc2)c1=O | . | -57.0% | 0.0% | 25.1µM*
COc1cccc(CN2CCC(c3nnc(SCC4CCCO4)n3C)CC2)c1O (stereo not drawn) | i | . | . | .
Cc1ccc2nc(-c3ccc(NC(=S)NC(=O)C(C)C)cc3)sc2c1 | i | -0.4% | -1.8% | 69.9%
CCOc1ccc(NC2=CC(=O)C(=O)c3ccccc32)cc1 | ? | -103.1% | 4.47µM* | -27.1%
O=C(COc1ccccc1C(=O)Nc1ccccc1)Nc1ccc(-c2ccccc2)cc1 | . | 3.9% | 0.9% | .
CCCCCC(=O)N1C[C@@H](n2cc(-c3ccc(F)cc3)nn2)[C@H](O)C[C@@H]1c1ccc(C)cc1 | 15.8µM* | -29.2% | ? | ?
CCOC(=O)c1cnc2ccc(C)cc2c1NCCN1CCOCC1 | ? | -17.2% | 1.4% | -3.4%
O=C(c1n[nH]c2c1CCCC2)N1CCOc2ccc(C(O)C3CCCCC3)cc2C1 (stereo not drawn) | i | . | . | .
CC[C@@H](C)[C@H](CN[C@H](CNC)C(C)C)NC[C@@H](C)c1ccc(CC(C)C)cc1 | . | -110.9% | ? | 28.2µM*
O=C(Cc1ccc(OCc2ccccc2)cc1)NO | . | -7.4% | 8.7% | .
COc1ccccc1C(=O)Nc1ccnn1C1CCN(Cc2cn(C)c3ccccc23)CC1 | ? | -42.2% | 11.2µM* | .
CCCCCCCC/C=C\CCCCCCCC(=O)NCCc1ccc(O)c(O)c1 | 25.1µM* | -44.3% | ? | 15.8µM*
COc1ccccc1C(=O)N[C@@H]1c2ccccc2C2(CCN(Cc3nccs3)CC2)[C@H]1OC | i | . | . | .
O=S1(=O)CCOC[C@H](CC2CCCCC2)N1Cc1cccc(Cl)c1 | i | -5.1% | 15.8µM* | -26.9%
COc1ccc(N2C(=O)CC(Nc3ccc(C(=O)O)cc3)C2=O)cc1OC (stereo not drawn) | . | 4.5% | 6.1% | -14.0%
CN1C(C(=O)Nc2ccc(C(=O)O)cc2)=C(O)c2ccccc2S1(=O)=O | i | 5.62µM* | -3.2% | -1.9%
CCC1Sc2ccc(S(=O)(=O)CCC(=O)Nc3ccc(NC(C)=O)cc3)cc2NC1=O (stereo not drawn) | i | -1.2% | -0.4% | 11.9%
O=C(NCCN1Cc2ccccc2OC(c2ccccc2F)C1)c1ccco1 (stereo not drawn) | i | . | . | .
O=C(Nc1ccc(OC(F)(F)F)cc1)c1sccc1NCc1ccnc2ccccc12 | . | . | . | 78.0%
COc1ccccc1OCC(=O)N/N=C/C=C/c1ccc([N+](=O)[O-])o1 | ? | -76.1% | 10µM* | ?
CC1(Cc2ccccc2Cl)C(=O)Nc2cc(-c3ccccc3Cl)ccc21 (stereo not drawn) | . | 17.8µM* | ? | -21.7%
CCc1[nH]nc2c1C(c1ccc(Br)s1)C(C#N)=C(N)O2 (stereo not drawn) | i | -98.8% | 11.2µM* | 0.0%
SMILES | ATXN viability | HepG2 viability | TGFb SMAD3 inh | ATXN2 expr inh
Cc1nc2cc(C(F)(F)F)ccc2n1CCNc1nc(-c2ccc([N+](=O)[O-])c(Cl)c2)cs1 | ? | -34.3% | 15.8µM* | ?
CC(C)C[C@H]1CNC(=S)N1C[C@H]1CCCN1C[C@H](Cc1ccccc1)N1C[C@H](Cc2ccc(O)cc2)N(CC2CCCCC2)C1=S | ? | -38.1% | 11.2µM* | ?
CC(=O)Nc1cc(-c2nc3cc(Cl)ccc3o2)ccc1C | i | -12.7% | -2.4% | 61.8%
COc1ccc(O)c(CN2CCCN(c3nc(C)c4cc(C)c(C)cc4n3)CC2)c1 | i | . | . | .
Cc1cc(C)cc(NC(=O)CCC(=O)N2CCSc3ccccc32)c1 | ? | -0.6% | 11.2µM*! | -12.8%
CC1CCN(c2nc3ccccn3c(=O)c2C=O)CC1 | i | 3.3% | -0.1% | 0.3%
Cc1ccc(-n2nnc(-c3nsc(NC(=O)c4ccccc4)n3)c2C)cc1 | i | -23.3% | -22.3% | -31.4%
COc1ccc(OC2CCN(S(=O)(=O)c3ccc(OC)c(OC)c3)CC2)cc1 | i | 11.2µM* | -22.9% | ?
CC(=O)Nc1ccc(-c2nc3cc(Cl)ccc3o2)cc1 | i | -37.6% | 11.2µM* | 63.0%
CN(C)c1ccc(-c2ccc(CCO)cc2)cc1 | . | -0.6% | 1.5% | .
O=C(Nc1ccc(Br)cc1Cl)c1cnn2c1NC(=C1CC1)C=C2C(F)F | . | -15.7% | 6.3% | .
Cc1ccc(-c2[nH]ncc2CNCc2ccc(CN(C)C)cc2)cc1 | . | 1.4% | -0.8% | .
COc1ccc(OC2CCN(S(=O)(=O)c3ccc(F)cc3)CC2)cc1 | i | -4.9% | -10.5% | -10.8%
CCCSCCCNC(=O)C1CCCN(C(=O)c2cnn(-c3ccccc3)c2-n2cccc2)C1 (stereo not drawn) | i | -22.5% | 15.8µM* | -12.4%
O=C1NC(=O)C(=Cc2ccc3nccc(-c4ccncc4)c3c2)S1 | . | . | . | 6.85µM*
CCOC(=O)c1ccc(NC(=O)c2nc[nH]c2C(=O)N[C@@H](Cc2ccccc2)C(=O)OC(C)(C)C)cc1 | ? | -51.9% | ? | ?
COc1cc2nc(N(C)C)c(CNCc3nonc3C)cc2c(OC)c1OC | i | . | . | .
COc1ccc(OC)c(-c2ccnc(-n3ncc(C(=O)N(C)CCO)c3C3CC3)n2)c1 | i | . | . | .
CCOc1ccc(OCc2cccc(C(=O)Nc3ccc(CN4CCCCC4)cc3)c2)cc1 | ? | 10µM* | 0.0% | ?
CC(=NNC(=S)N1CC2CCC(CC2)C1)c1cnccn1 | ? | -48.7% | 3.16µM* | ?
CC1CC1C(=O)N1CCN(S(=O)(=O)c2cc(C(F)(F)F)cc(C(F)(F)F)c2)CC1 (stereo not drawn) | i | -45.9% | 14.1µM* | ?
C=C(C)COc1ccc(-c2[nH]ncc2Oc2cccc(OC)c2)c(O)c1 | i | 17.8µM* | ? | -34.2%
Cc1[nH]nc(C(=O)NN=Cc2ccccc2Cl)c1N=NN(C)C | ? | 20µM* | 10µM* | 0.2%
COc1ccc(CN2CCOc3ccc(CN4CCC(Oc5cccnc5)CC4)cc3C2)c(F)c1 | i | . | . | .
Oc1c(Cl)cc(Cl)c2cccnc12 | ? | -21.8% | ? | 24.3µM*!
Cc1cc(-c2csc(NC(=O)c3cccc(S(=O)(=O)N(C)C)c3)n2)c(C)n1-c1ccccc1 | i | 17.7% | -13.4% | 0.0%
O=C(/C=C/c1ccc([N+](=O)[O-])s1)N1CCCC1 | ? | 20µM* | 11.2µM* | .
